Screening data from PubChem.
KLF5 inhibitor = KLF5 expression inhibitors, primary screen, DLD-1 cells, luminescence | DLD-1 KLF5 promoter-luciferase reporter | inhibition, % at 5 µM | actives 0.23% (n = 290,000);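 active means inhibition above a per-plate limit of that plate's mean compound inhibition plus 3 SD, cut at about 60% in these data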;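 further: 0% = DMSO wells and 100% = LY294002 at 200 µM; higher means less KLF5 promoter-driven luciferase light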
BaF3 tox = parental Ba/F3 cell viability inhibition, counter-screen for JAK2V617F inhibitor project, murine pro-B, CellTiter-Glo luminescence; actives 1.1% (n = 220,000); inhibition, % at 5.6 µM; CellTiter-Glo ATP luminescence;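 active means inhibition above a per-campaign cutoff, the mean inhibition of all tested compounds plus 3 SD, cut at about 27% in these data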;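 further: 0% = DMSO wells and 100% = JAK Inhibitor I control wells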
Ba/F3 V617F tox = reduced viability of JAK2V617F-dependent Ba/F3 cells, primary screen, JAK2V617F inhibitor project, cell-based, Ba/F3 EpoR-JAK2V617F, luminescence | AID 1446, 2008 | inhibition, % at 5.6 µM | ATP luminescence | actives 1.1% (n = 220,000);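 active means inhibition above the campaign mean plus 3 SD over all tested compounds, cut at about 24% in these data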;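 further: cytokine-independent growth of Ba/F3 cells driven by EpoR plus mutant JAK2; 0% = DMSO-treated cells and 100% = JAK inhibitor I control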
APP transl inh = inhibitors of APP translation via 5'UTR reporter, primary screen, APP 5'UTR luciferase, SH-SY5Y cells | SH-SY5Y APP 5'UTR-luciferase reporter, luminescence | inhibition, % at 2 µM | actives 0.82% (n = 190,000) | AID 1285, 2008;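 active means inhibition above a set limit, derived from the sample mean plus 3 SD, cut at about 45% in these data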
aSyn 5UTR inh = MLPCN primary screen, SNCA 5' untranslated region; alpha-synuclein 5'UTR reporter, inhibitor activity; inhibition, % (tested at 7.5 µM); actives 0.82% (n = 300,000); AID 1813, 2009; in the data active means inhibition above about 60%;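 further: H4 neuroglioblastoma cells stably carrying SNCA 5'UTR luciferase fusion; 0% = DMSO wells and 100% = positive control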
IEC-6 tox = cytotoxicity in IEC-6 intestinal epithelial cells, primary screen, cytotoxicity control for KLF5 inhibitor project, cell-based, luminescence; actives 0.78% (n = 290,000); AID 1825, 2009; inhibition, % at 5 µM; IEC-6 cytotoxicity, luminescence viability; in the data active means inhibition above about 22%;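 further: 0% = plate median of test compound wells and 100% = cytotoxic reference compound wells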
BaF3 parental 2 = parental Ba/F3 cell viability inhibition, counter-screen for JAK2V617F inhibitor project, murine pro-B, CellTiter-Glo luminescence; AID 1520, 2009; actives 31% (n = 580); inhibition, % at 5.6 µM; shares compounds with Ba/F3 V617F tox; cells kept alive by added IL-3;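 active means cell growth inhibition above the hit limit set in the earlier mutant JAK2 cell screen, cut at about 27% in these data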;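 further: plate controls were DMSO-treated cells for no effect and JAK Inhibitor I control wells for full effect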
JAK2V617F conf = viability loss in Ba/F3 EpoR-JAK2V617F cells, confirmation, JAK2V617F inhibitor project, cell-based, luminescence, triplicate | CellTiter-Glo luminescence | inhibition, % at 5.6 µM | shares compounds with Ba/F3 V617F tox | AID 1521, 2009 | actives 66% (n = 580);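 active means mean inhibition above the hit cutoff derived in the earlier primary screen, cut at about 25% in these data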;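 further: 0% = DMSO-treated cells and 100% = JAK inhibitor I control wells; higher means lower luminescence from reduced cell ATP and viability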
* marks the source's active call; other numbers are inactive results; . = no result given. Hits are enriched below; roughly 2.1% of the tested compounds scored in any of these assays.

SMILES | KLF5 inhibitor | BaF3 tox | Ba/F3 V617F tox | APP transl inh | aSyn 5UTR inh | IEC-6 tox | BaF3 parental 2 | JAK2V617F conf
Cc1cccc(NC(=O)C(Cc2ccccc2)c2nn[nH]n2)c1C (stereo unspecified) | -2 | . | . | . | 7 | -4 | . | .
O=C(Nc1ccc(C#Cc2ccccc2)cc1)C1CC1 | -45 | 12 | 38* | -110 | -113 | 4 | 2 | 7
O=C(NCCCCCCNC(=O)c1ccc(Br)s1)c1ccc(Br)s1 | -34 | -1 | 37* | 10 | -108 | -4 | -2 | 20
O=C(N/N=C/c1ccc(O)cc1O)c1ccncc1 | 6 | . | . | . | 8 | -3 | . | .
Cc1ccc(NC(=O)c2cc(-n3cnnc3)ccc2Cl)cc1 | -18 | 3 | -2 | 7 | -12 | -2 | . | .
CC(C)CC1(C)NC(=O)N(CC(=O)Nc2cccc(S(=O)(=O)N(C)c3ccccc3)c2)C1=O (stereo unspecified) | -9 | 11 | 0 | -16 | 3 | 0 | . | .
COc1ccc(/C=N/n2cnc3c([nH]c4ccc(C)cc43)c2=O)cc1CN1CCCC1 | -13 | 6 | 4 | . | -17 | 6 | . | .
COc1ccc(Nc2nc(N)nc(CCl)n2)cc1 | -24 | -1 | 45* | . | -38 | 6 | -1 | 65*
COc1cccc(/C=N/NC(=O)c2[nH]c(C)c(C(=O)N/N=C/c3cccc(OC)c3O)c2C)c1O | 21 | 5 | 42* | 11 | 49 | -7 | 12 | 70*
Cc1sc2ccccc2[n+]1CC(=O)c1ccccc1 | -18 | . | . | . | -8 | 2 | . | .
CCc1ccc(Nc2ccc(S(=O)(=O)N3CCOCC3)cc2[N+](=O)[O-])cc1 | -34 | 12 | 82* | 0 | 11 | -6 | 3 | 17
COc1ccc(CCC(=O)Nc2cc(Cl)ccc2N2CCN(C)CC2)cc1 | -21 | 1 | 33* | -4 | -16 | -2 | -5 | 2
O=C(CSc1n[nH]c(-c2ccncc2)n1)Nc1ccc(Br)cc1 | 0 | . | . | . | -7 | 6 | . | .
COc1cc([C@@H]2c3cc4c(cc3[C@@H](O)[C@@H](CO)[C@@H]2CO)OCO4)cc(OC)c1O[Si](C)(C)C(C)(C)C | . | . | . | . | 44 | . | . | .
CCCOc1ccc(Cc2nc(N)nc(N)n2)cc1 | -4 | 12 | 40* | 1 | 3 | 6 | 8 | 18
COc1cccc(NC(=O)CSc2nc3ccccc3nc2N2CCOCC2)c1 | 8 | . | . | . | 30 | 1 | . | .
CC(C)C[C@H](NC(=O)OC(C)(C)C)c1nnc(SCC(=O)Nc2ccc(Br)cc2)o1 | -5 | 3 | 99* | -5 | -7 | -4 | -6 | -1
CNC(=O)CN(c1cccc(Br)c1)S(C)(=O)=O | -14 | 1 | 0 | 2 | -5 | -5 | . | .
CCOC(=S)SCC(=O)Nc1nc(-c2ccc(Br)cc2)cs1 | -19 | 14 | 27* | 32 | 70* | -5 | 71* | 99*
CC1(C)CC(=O)c2cnc(NC(=O)CCc3ccccc3)nc2C1 | 1 | -1 | 95* | 14 | 6 | -1 | -6 | -8
CN(C)/C=N/S(=O)(=O)c1ccc(Cl)c(Cl)c1 | -23 | 2 | -1 | . | -2 | 1 | . | .
C#CC[N+](C)(C)CC#Cc1ccc(Cl)cc1 | -2 | 18 | 32* | 7 | 11 | 4 | 28* | 83*
CCOC(=O)N1CCN(C(=O)CCCn2nnnc2CN2CCC(C)CC2)CC1 | -9 | . | . | . | 7 | 3 | . | .
COc1ccc(C(=O)Nn2c(SCC(=O)NC3CCCCC3)nc3ccccc3c2=O)cc1 | 13 | 6 | -1 | -110 | 5 | -1 | . | .
Oc1ccc(-c2csc(-c3ccccc3)n2)cc1O | -141 | 23 | 57* | -53 | -224 | 6 | 27* | 93*
SMILES | KLF5 inhibitor | BaF3 tox | Ba/F3 V617F tox | APP transl inh | aSyn 5UTR inh | IEC-6 tox | BaF3 parental 2 | JAK2V617F conf
COc1ccc(CN(C)CC(=O)Nc2cc(OC)c([N+](=O)[O-])cc2C)c(OC)c1 | 11 | 0 | -1 | -5 | -2 | 0 | . | .
Cc1ccc(C)c(-c2nc3ccc(N)cc3[nH]2)c1 | -1 | 26 | 33* | 3 | -64 | 7 | 35* | 54*
CC1=Nc2cc(C(=O)NCCCOC(C)C)ccc2Sc2ccccc21 | -30 | 4 | 1 | 1 | -29 | 8 | . | .
Cc1cccc(N2CCN(C(=O)c3ccncc3)CC2)c1C | 17 | 7 | 5 | 4 | 14 | 10 | . | .
CCOC(=O)/C=C/S(=O)(=O)c1ccc(NC(C)=O)cc1 | -15 | 4 | 58* | 74* | -58 | 5 | 21 | 24*
O=C(NC(NNc1ccc([N+](=O)[O-])cc1)(C(F)(F)F)C(F)(F)F)c1ccc(Cl)cc1 | -17 | 1 | 29* | -4 | 18 | 8 | -6 | -3
CCC(C)n1ncn(-c2ccc(N3CCN(c4ccc(O)cc4)CC3)cc2)c1=O (stereo unspecified) | 57 | 8 | 33* | 0 | 73* | 4 | 59* | 48*
CSCC[C@H](NC(=O)c1nn(C)c(=O)c2ccccc12)c1nc2ccccc2[nH]1 | -47 | 2 | -1 | 0 | -40 | -8 | . | .
O=C1C2C3C=CC(C3)C2C(=O)N1c1ccc2c(c1)OCO2 (stereo unspecified) | -4 | 2 | 57* | -6 | 16 | 3 | -6 | -6
Cc1nnc(NC(=O)c2ccc(S(=O)(=O)N3CCc4ccccc4C3)cc2)o1 | -5 | 0 | -1 | -15 | -6 | -7 | . | .
CCCCN(CC)Cc1ccc(CNC(=O)Nc2ccc(F)cc2)o1 | 2 | 15 | 48* | 12 | 43 | 9 | 8 | 39*
CCOc1cc(C(c2c(C)[nH][nH]c2=O)c2c(C)[nH][nH]c2=O)ccc1OCc1ccc([N+](=O)[O-])cc1 | -7 | 3 | -4 | . | -10 | 2 | . | .
O=S(=O)(CCSc1nc2ccccc2s1)c1nc2ccccc2s1 | -9 | -2 | 40* | 30 | -24 | 4 | 36* | 100*
O=C(Nc1cccc([N+](=O)[O-])c1)c1cc2ccccc2cc1O | -60 | 7 | 24* | . | -22 | -3 | 64* | 75*
COc1ccc(/C(C)=N\NC(=O)c2ccc3c(c2)OCO3)cc1OC | -47 | 8 | 5 | -24 | -13 | 3 | . | .
CCOc1[nH]n(-c2ccc(Cl)cc2)c(=O)c1C=NCc1cccnc1 | -14 | 5 | 1 | -32 | 6 | 1 | . | .
Cc1nc(NCc2ccccc2)[nH]c(=O)c1CCC(C)C | 13 | -4 | 53* | -1 | -24 | 4 | -1 | -3
NNC(=O)c1[nH]c2ccc(Br)cc2c1-c1ccccc1 | 8 | 3 | -2 | . | -13 | 0 | . | .
Cc1ccc(S(=O)(=O)N(CCCN2CCCC2=O)Cc2cc3c(C)ccc(C)c3[nH]c2=O)cc1 | -6 | 23 | 62* | -2 | 25 | 5 | -6 | 12
